# Results published in PubChem BioAssay (NCATS).
# Records with an inconclusive call do not appear. Where a call stands in place of a potency, no number is given. Calls of active or inactive are those of the source. Calls follow the shape of the dose curve; as a rule, active = well fitted curve in the direction sought with a large enough effect; inconclusive = small, poorly fitted or top-dose-only effect, or another doubt; inactive = no such curve, though single readings can be large; an effect the other way counts as inactive or inconclusive.
# Target: Aldehyde dehydrogenase, mitochondrial (Homo sapiens) (UniProt P05091)
# Assay: qHTS for Inhibitors of the Aldehyde Dehydrogenase Family (ALDH2) Primary screen (AID 2061308); also: nearly all actives have a fitted effect of over 55% in size
# Details: ALDH2 enzyme inhibition qHTS, 1536-well; series mostly up to 56 µM
row,SMILES,Potency
1,NC(=O)c1cccc(-c2noc(-c3ccccc3F)n2)c1,inactive
2,O=C(Nc1nnc(-c2ccncc2)s1)Nc1cc(C(F)(F)F)ccc1F,inactive
3,O=C1CCCC2=C1C(c1[nH]ncc1Cl)NC(=NCc1ccco1)N2 (stereo not given),inactive
4,COc1cc(NC(=O)c2cnn3c(C)cc(C)nc23)cc(OC)c1OC,inactive
5,Cc1nc(N2CCOCC2)c2nc(-c3ccccc3)n(CC3CCN(C)CC3)c2n1,inactive
6,Cc1cc2c(s1)c1cnn(Cc3ccc(C(F)(F)F)cc3F)c(=O)c1n2C,inactive
7,COc1cccc(CNc2ccc(S(=O)(=O)Nc3nc(C)cs3)cc2)c1O,inactive
8,CN1CCN(Nc2nn3c(=O)c4ccccc4nc3s2)CC1,inactive
9,COc1ccc(C2Nc3ccccc3C(=O)N2Cc2cccnc2)cc1COc1c(C)cc(NC(C)=O)cc1C (stereo not given),inactive
10,c1nc(NCCC2CCCO2)c2cc(-c3ccc4c(c3)OCO4)ccc2n1 (stereo not given),inactive
11,O=S(=O)(c1ccc2c(c1)OCCO2)N1CCN(S(=O)(=O)c2c(F)cc(F)cc2F)CC1,inactive
12,Cc1ccc(C(=O)NC2CCN(C#N)CC2)cc1,inactive
13,COc1ccnc(NC(=S)N2CCN(c3ccc4ccccc4n3)CC2)c1,inactive
14,COc1cc(OC)cc(C2=Nn3c(nnc3-c3cccc(OC)c3)SC2)c1,inactive
15,Cc1nnc(-c2cnn(C)c2)n1CCCn1ccnc1,inactive
16,Cc1ccc(OCCn2c(CCNC(=O)Cc3cc(F)ccc3F)nc3ccccc32)cc1,inactive
17,O=S(=O)(Nc1ccc(C2CCNCC2)cc1)c1ccc(NCc2cccc(Cl)c2O)cc1,inactive
18,COc1cccc2nc3sc(Nc4ccc5c(c4)CCC5)nn3c(=O)c12,inactive
19,O=C(O)c1ccc2c(c1)C(=O)N([C@H](Cc1cccc3ccccc13)C(=O)O)C2=O,inactive
20,N#Cc1c(-c2cc(C(F)(F)F)cc(C(F)(F)F)c2)no[n+]1[O-],inactive
21,COc1ccc(NC(=O)C(OC(=O)CNC(=O)c2ccccc2)c2ccccc2)cc1F (stereo not given),inactive
22,O=C(/C=C/c1cccc(Cl)c1)Nc1cccc([S+](=O)([O-])Nc2ccccc2F)c1,inactive
23,Cc1c(P(=S)(c2ccccc2)c2ccccc2)c2ccccc2n1C(=O)NCc1ccccc1,inactive
24,CCN1CCCC1Cn1c(-c2ccccc2)nc2c(N(CCOC)CCOC)nc(C)nc21 (stereo not given),inactive
25,Cc1cc(NC(=O)Nc2nnc(-c3cccnc3)s2)ccc1Cl,inactive

# Target: Retinaldehyde dehydrogenase 3 (Homo sapiens) (UniProt P47895)
# Assay: qHTS for Inhibitors of the Aldehyde Dehydrogenase Family (ALDH1A3) Primary screen (AID 2061315)
# Details: ALDH inhibition qHTS; series mostly up to 56 µM
row,SMILES,Potency
1,COc1cc(OC)cc(-c2csc(N3CCC(C(N)=O)CC3)n2)c1,inactive
2,Cc1ccc(-c2nc3ccccc3[nH]2)cc1NC(=O)c1ccc(-c2cccc(Cl)c2)o1,inactive
3,O=C(O)c1ccc(CSc2nnc(-c3cccc(S(=O)(=O)NC4CCCC4)c3)n2-c2ccc(F)cc2)cc1,inactive
4,N#Cc1nc(Nc2cc(F)cc(Cl)c2)nc(NC2CCCC2)n1,inactive
5,CCN(CC)CCn1c(-c2ccccc2)nc2c(NCc3ccccc3)nc(C)nc21,inactive
6,O=C(c1ccccc1)N(C(=O)c1ccccc1)c1ncnc2c1C(c1ccccc1)c1c(ccc3ccccc13)O2 (stereo not given),inactive
7,O=C(O)c1cccc2c1C(=O)N(c1ccccc1)C2,inactive
8,Cc1cc2c(s1)c1cnn(Cc3ccccc3C)c(=O)c1n2C,inactive
9,O=C1C[C@]23C=CCN4CCC5c6cc7c(cc6N1[C@@]5(CC2)C43)OCO7 (stereo not given in full),inactive
10,CO/N=C(/C(=O)N[C@@H]1C(=O)N2C(C(=O)O)=C(Cn3nnc(C)n3)CS[C@H]12)c1csc(N)n1,inactive
11,COc1ccc(-c2ccc3ncnc(NCc4cccs4)c3c2)cc1,inactive
12,C[C@@H]1CC[C@]2(C(=O)O)CC[C@]3(C)C(=CCC4[C@@]5(C)C[C@@H](O)[C@H](O)[C@@](C)(CO)C5CC[C@]43C)C2[C@H]1C (stereo not given in full),inactive
13,CCOC(=O)c1csc(-n2nc(-c3ccc(F)c(F)c3)c(Cc3ccc(S(N)(=O)=O)cc3)c2N)n1,inactive
14,Cc1cc(OCCCSc2nc(-c3ccc(C(C)(C)C)cc3)nc3cc(=O)[nH]n23)ccc1Cl,inactive
15,Oc1cccc2cc(-c3ccncc3)cnc12,inactive
16,NC(=O)c1cccc(-c2noc(-c3ccccc3F)n2)c1,inactive
17,O=C(Nc1nnc(-c2ccncc2)s1)Nc1cc(C(F)(F)F)ccc1F,inactive
18,O=C1CCCC2=C1C(c1[nH]ncc1Cl)NC(=NCc1ccco1)N2 (stereo not given),inactive
19,COc1cc(NC(=O)c2cnn3c(C)cc(C)nc23)cc(OC)c1OC,inactive
20,Cc1nc(N2CCOCC2)c2nc(-c3ccccc3)n(CC3CCN(C)CC3)c2n1,inactive

row,SMILES,Potency
1,Cc1cc2c(s1)c1cnn(Cc3ccc(C(F)(F)F)cc3F)c(=O)c1n2C,inactive
2,COc1cccc(CNc2ccc(S(=O)(=O)Nc3nc(C)cs3)cc2)c1O,inactive
3,CN1CCN(Nc2nn3c(=O)c4ccccc4nc3s2)CC1,inactive
4,COc1ccc(C2Nc3ccccc3C(=O)N2Cc2cccnc2)cc1COc1c(C)cc(NC(C)=O)cc1C (stereo not given),inactive
5,c1nc(NCCC2CCCO2)c2cc(-c3ccc4c(c3)OCO4)ccc2n1 (stereo not given),inactive
6,O=S(=O)(c1ccc2c(c1)OCCO2)N1CCN(S(=O)(=O)c2c(F)cc(F)cc2F)CC1,inactive
7,Cc1ccc(C(=O)NC2CCN(C#N)CC2)cc1,inactive
8,COc1ccnc(NC(=S)N2CCN(c3ccc4ccccc4n3)CC2)c1,inactive
9,COc1cc(OC)cc(C2=Nn3c(nnc3-c3cccc(OC)c3)SC2)c1,inactive
10,Cc1nnc(-c2cnn(C)c2)n1CCCn1ccnc1,inactive
11,Cc1ccc(OCCn2c(CCNC(=O)Cc3cc(F)ccc3F)nc3ccccc32)cc1,inactive
12,O=S(=O)(Nc1ccc(C2CCNCC2)cc1)c1ccc(NCc2cccc(Cl)c2O)cc1,inactive
13,COc1cccc2nc3sc(Nc4ccc5c(c4)CCC5)nn3c(=O)c12,inactive
14,O=C(O)c1ccc2c(c1)C(=O)N([C@H](Cc1cccc3ccccc13)C(=O)O)C2=O,inactive
15,N#Cc1c(-c2cc(C(F)(F)F)cc(C(F)(F)F)c2)no[n+]1[O-],inactive
16,COc1ccc(NC(=O)C(OC(=O)CNC(=O)c2ccccc2)c2ccccc2)cc1F (stereo not given),inactive
17,O=C(/C=C/c1cccc(Cl)c1)Nc1cccc([S+](=O)([O-])Nc2ccccc2F)c1,inactive
18,Cc1c(P(=S)(c2ccccc2)c2ccccc2)c2ccccc2n1C(=O)NCc1ccccc1,inactive
19,CCN1CCCC1Cn1c(-c2ccccc2)nc2c(N(CCOC)CCOC)nc(C)nc21 (stereo not given),inactive
20,Cc1cc(NC(=O)Nc2nnc(-c3cccnc3)s2)ccc1Cl,inactive
